In PubChem BioAssay AID1376 (SRMLSC, 2008):
Out of some 220,000 compounds screened, about 530 (0.24%) were called active. What follows is part of a selection rich in actives, with near analogues and random picks from the rest. Entries with a potency or affinity are not part of this list. Values without a mark were called inactive. Cut-off read from the data, not from the text of the source: active = inhibition above about 13%; inconclusive = no clear call, values can overlap the other calls; inactive = below that.

These compounds were tested against Bifunctional protein GlmU (Mycobacterium tuberculosis (strain ATCC 25618 / H37Rv)) (UniProt P9WMN3) (assay: inhibition of mycobacterial GlmU enzyme – biochemical, glucosamine-1-phosphate acetyltransferase (AID 1376;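 note: 0% = complete reaction with vehicle and 100% = reaction without substrate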)). Conditions: M. tuberculosis GlmU acetyltransferase enzyme assay; hits give high values;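 tested at 30 µM in the primary screen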.
Sequence of Bifunctional protein GlmU (Mycobacterium tuberculosis (strain ATCC 25618 / H37Rv)) (P9WMN3 whole entry, looked up): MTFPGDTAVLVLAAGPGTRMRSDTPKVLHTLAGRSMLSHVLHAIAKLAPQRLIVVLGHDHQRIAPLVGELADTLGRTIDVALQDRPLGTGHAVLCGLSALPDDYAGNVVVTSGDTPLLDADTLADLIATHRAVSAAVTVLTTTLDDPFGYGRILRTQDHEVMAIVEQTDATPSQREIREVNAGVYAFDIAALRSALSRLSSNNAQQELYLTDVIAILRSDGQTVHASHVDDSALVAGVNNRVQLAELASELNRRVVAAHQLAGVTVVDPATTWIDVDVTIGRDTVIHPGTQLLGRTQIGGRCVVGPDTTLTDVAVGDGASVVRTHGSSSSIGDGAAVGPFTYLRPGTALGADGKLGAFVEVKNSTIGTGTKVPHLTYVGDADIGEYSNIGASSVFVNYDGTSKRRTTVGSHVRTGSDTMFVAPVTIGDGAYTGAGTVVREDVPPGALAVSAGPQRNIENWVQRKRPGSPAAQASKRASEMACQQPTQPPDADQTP

With `O=C(O)c1ccccc1SCc1cn2cc(Br)ccc2n1` as the compound, how does the inhibition read?
Its inhibition is 0.7%.

How did the inhibition turn out when `O=C(CNc1cccc(C(F)(F)F)c1)N/N=C/c1cn(-c2ccccc2)nc1-c1ccccc1` was run?
The inhibition was -4.25%.

`O=C(O)C1C2C=CC(C2)C1C(=O)N1CCOCC1` (stereo unspecified) was tested. Which inhibition did it give?
The inhibition was -2.63%.

Which inhibition does the source give for `Cc1ccc(C2=CC(C)(c3ccc(C)cc3)Nc3nc(C(F)(F)F)nn32)cc1` (stereo unspecified) here?
The inhibition was -1.89%.

Which inhibition does the source give for `O=C(CCCN1C(=O)/C(=C/c2ccco2)SC1=S)Nc1cccc(C(=O)O)c1` here?
Its inhibition is 8.84%.

Which inhibition does the source give for `CC(C)CNC(CC(=O)Nc1cccc([N+](=O)[O-])c1)C(=O)O` (stereo unspecified) here?
Its inhibition is 0.89%.

For `O=C(Nc1ccon1)c1ccccc1F`, which inhibition is on record?
The inhibition was -0.14%.

With `COc1ccc(/C=C2\SC(=O)N(CC(=O)NNC(=O)c3ccccc3O)C2=O)cc1` as the compound, how does the inhibition read?
Its inhibition is 6.62%.

For `Cc1c(C(=O)NCc2cccnc2)sc2ncn(CC(=O)N3CCCCC3C)c(=O)c12` (stereo unspecified), which inhibition is on record?
The inhibition was -7.32%.

For `O=C(O)c1cccc(-n2cccc2/C=C2\NC(=O)N(Cc3ccc(F)cc3)C2=O)c1`, which inhibition is on record?
The inhibition was 13.9% (active).

With `COCc1cc(C)nc(SCC(=O)Nc2ccccc2C)c1C#N` as the compound, how does the inhibition read?
Its inhibition is 2.63%.

With `O=C1c2ccccc2CC1(Cc1ccccc1)Cc1ccccc1` as the compound, how does the inhibition read?
Its inhibition is -4.43%.

Which inhibition does the source give for `CCc1c(O)nc(SCC(=O)NCc2ccco2)[nH]c1=O` here?
Its inhibition is -0.2%.

For `Cc1cc(C)c2c(=O)n(CC(=O)N3CCC(N4CCCCC4)CC3)sc2n1`, which inhibition is on record?
Its inhibition is -2.82%.

For `Clc1nssc1=Nc1ccc(Br)cc1`, which inhibition is on record?
The inhibition was 18%.

`Oc1cccc2cc3cccc(O)c3c(O)c12` was tested. Which inhibition did it give?
Its inhibition is -0.27%.

How did the inhibition turn out when `O=C(NCCCN1CCCCCC1)c1ccc2c(Cl)c3c(nc2c1)CCCC3` was run?
Its inhibition is -1.55%.

`CCCNC(=S)Nc1ccc(CC(=O)OC)cc1` was tested. Which inhibition did it give?
The inhibition was -4.55%.

With `NS(=O)(=O)c1ccc(CCNC(=O)CCCC2=NS(=O)(=O)c3ccccc3N2)cc1` as the compound, how does the inhibition read?
The inhibition was 2.45%.

Which inhibition does the source give for `CC(C)N1CCc2c(sc(NC(=O)c3cc(-c4cccs4)nc4ccccc34)c2C(N)=O)C1` here?
Its inhibition is -3.1%.

`CCOC(=O)CSc1nnc(-c2ccc3ncccc3c2)n1C` was tested. Which inhibition did it give?
Its inhibition is 0.08%.

Which inhibition does the source give for `Cn1c(=O)c2c(nc(SCC(=O)c3ccccc3F)n2C)n(C)c1=O` here?
The inhibition was 2.09%.

For `O=C(CCN1C(=O)c2ccccc2C1=O)NC(=S)Nc1ccccc1Cl`, which inhibition is on record?
The inhibition was -2.84%.

With `Cc1cc(C(=O)O)c(CSCc2cc(C(=O)O)oc2C)o1` as the compound, how does the inhibition read?
The inhibition was 2.24%.

With `CCOc1ccc(N2C(=O)C3C(c4ccccc4)=NN(c4ccccc4)C3C2=O)cc1` (stereo unspecified) as the compound, how does the inhibition read?
The inhibition was 4.13%.

With `O=S(=O)(Nn1c(O)c(C=C2N=c3ccccc3=N2)sc1=S)c1ccccc1` as the compound, how does the inhibition read?
Its inhibition is 7.14%.

`O=c1c2ccccc2oc2ncccc12` was tested. Which inhibition did it give?
Its inhibition is 3.79%.

For `Cc1ccc(S(=O)(=O)NC2OC(=O)C(Cl)=C2Cl)cc1` (stereo unspecified), which inhibition is on record?
Its inhibition is 13.1% (active).

For `C=CCN1C(=O)/C(=C/c2ccc(OC(C)=O)c(OCC)c2[N+](=O)[O-])SC1=S`, which inhibition is on record?
Its inhibition is -0.95%.

Which inhibition does the source give for `CN(C)S(=O)(=O)c1ccc(C(=O)NCc2ccco2)cc1` here?
The inhibition was 7.54%.

For `COc1cc(-c2cn[nH]c2N)cc(OC)c1OC`, which inhibition is on record?
Its inhibition is 6.07%.

For `Cn1cccc1/C=C1\C(=O)NC(=O)N(Cc2ccccc2)C1=O`, which inhibition is on record?
The inhibition was 13.2% (active).

Which inhibition does the source give for `COc1cccc(-c2cc(-c3cccnc3)nc(N)c2C#N)c1` here?
The inhibition was 2.15%.

`Cc1ccc(NC(=O)CN2C(=O)S/C(=C/c3ccc(O)c([N+](=O)[O-])c3)C2=O)cc1C` was tested. Which inhibition did it give?
Its inhibition is 14.8% (active).

With `O=C1C(Cl)=C(NCCc2ccccc2)C(=O)N1CCc1ccccc1` as the compound, how does the inhibition read?
The inhibition was 1.54%.

With `O=C(Nc1ccc(Cl)cc1)N1CCN(c2ccccc2)CC1` as the compound, how does the inhibition read?
The inhibition was -0.29%.

For `COc1ccc(CN2CCn3ncc(C(=O)Nc4cc(C)cc(C)c4)c3C2=O)cc1`, which inhibition is on record?
Its inhibition is -5.28%.

`CCn1c2ccccc2c2cc(NC(=O)CSc3nnc(-c4cccc(OC)c4)n3N)ccc21` was tested. Which inhibition did it give?
Its inhibition is 14.2% (active).

Which inhibition does the source give for `COc1cc(/C=C2/CC/C(=C/c3ccc(O)c(OC)c3)C2=O)ccc1O` here?
The inhibition was -0.98%.

Which inhibition does the source give for `Cc1ccc(NC(=O)CN2C(=O)NC3(CCc4ccccc43)C2=O)cc1Cl` (stereo unspecified) here?
The inhibition was 2.43%.

With `O=C(NCc1ccco1)c1cccc(-c2nnc(-c3ccccc3)o2)c1` as the compound, how does the inhibition read?
The inhibition was -0.42%.

How did the inhibition turn out when `Cc1ccc2c(C(=O)CN3CCCC3)c(C)[nH]c2c1` was run?
The inhibition was -5.2%.

How did the inhibition turn out when `CC(=O)N(C)N1c2ccccc2CCc2ccccc21` was run?
Its inhibition is -8.48%.

`O=C(NCC1CCCO1)c1nc2c(nnn2Cc2ccccc2Cl)c(=O)[nH]1` (stereo unspecified) was tested. Which inhibition did it give?
The inhibition was -1.69%.

For `Cc1ccc(C2=CSC3=NS(=O)(=O)CCN23)cc1C`, which inhibition is on record?
The inhibition was -2.13%.

`COc1ccc(-c2noc(CSc3nc(-c4ccccc4)cc(=O)[nH]3)n2)cc1OC` was tested. Which inhibition did it give?
The inhibition was 2.31%.

For `O=C(NCc1ccccc1)c1c(O)c2cccc3c2n(c1=O)CCC3`, which inhibition is on record?
The inhibition was -6.36%.

How did the inhibition turn out when `COC(=O)N/N=C/c1c(C)nn(-c2cccc(Cl)c2)c1Cl` was run?
The inhibition was -2.28%.

For `O=C(O)c1cccc(N/N=C/c2ccc(-c3ccccc3)cc2)c1`, which inhibition is on record?
Its inhibition is -0.74%.

With `O=C(O)C1CCCCC1C(=O)Nc1ccccc1Cl` (stereo unspecified) as the compound, how does the inhibition read?
The inhibition was -0.88%.

With `Cc1cc(C)c(S(=O)(=O)Nn2cnnc2)c(C)c1` as the compound, how does the inhibition read?
The inhibition was -3.71%.

With `COc1ccc(OCCC(=O)OCc2c(C)noc2C)cc1` as the compound, how does the inhibition read?
Its inhibition is 3.9%.

`O=C(c1ccc(C(F)(F)F)cc1)c1c[nH]c(C(=O)NCCCn2ccnc2)c1` was tested. Which inhibition did it give?
Its inhibition is -1.27%.

With `CCN(CC)c1ccc(/C=N/N2CCN(Cc3cccc4ccccc34)CC2)c(O)c1` as the compound, how does the inhibition read?
Its inhibition is -0.67%.

With `Clc1nssc1=Nc1ccccc1` as the compound, how does the inhibition read?
Its inhibition is 14.6% (active).

Which inhibition does the source give for `COc1cc(/C=N/n2c(-c3n[nH]c4c3CCC4)n[nH]c2=S)cc(OC)c1O` here?
The inhibition was 0.14%.

How did the inhibition turn out when `Cc1ccc(/C=N/Nc2ccc(C(=O)O)cc2)o1` was run?
The inhibition was 0.55%.

`CCOc1ccccc1NC(=S)N(CCOC)C1CCN(C(C)=O)CC1` was tested. Which inhibition did it give?
Its inhibition is 1.9%.

`CC(=O)NC(CCS(C)(=O)=O)C(=O)Nc1ccc(Oc2ccccc2)cc1` (stereo unspecified) was tested. Which inhibition did it give?
The inhibition was -3.46%.

For `CN(C)c1nc(-c2ccccc2)nc(-c2ccc(Cl)cc2)c1C#N`, which inhibition is on record?
The inhibition was -2.64%.

With `O=C1NC(=O)N(c2ccc3c(c2)OCO3)C(=O)/C1=C\c1ccc(-c2ccccc2C(=O)O)o1` as the compound, how does the inhibition read?
The inhibition was 9.19%.
